# Source: the supplement of paper PMC6555819
# Test system: VDR:RXRa (NR concentration 270 nM, RXRa partner concentration 90 nM)
# Experiment: PBM binding z-score (relative to random genomic background probes); higher = stronger binding; sequences stand for … in GC…GCGATTGACAGCGTAGAATGAAGG
# Protocol: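 Protein-binding microarray (Agilent 4x180K custom design, double-stranded 60-nt probes: 5' GC cap, 34-nt variable region, 24-nt constant primer region; full probe sequence given). Purified or IVT nuclear receptor:RXRα heterodimers (3:1 NR:RXRα, mostly 270:90 nM) or homodimers were incubated for 1 h in PBS with 2% milk and no ligand, then detected with Alexa488 antibodies. Fluorescence from o1-orientation probes (~5 replicates averaged) was converted to z-scores against 500 random hg19 background probes. Variable regions are seed direct-repeat (DR0–DR5) sites, all their single-nucleotide variants and half-site ablations.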
row,Sequence,PBM binding z-score
1,CTCGAAAGGTCGTGCTCAGGTGAGTATACCAAAC,3.39
2,GATACAGGGTCAAAGCCAGAGTACGCGTATTGAT,4.5
3,CGTCTAAGGTCAGAGAGGTCAGTGAATGCCGAGT,7.63
4,CGAACTCGGTCAAGGACAGTGAATCTCCGCACGC,0.0619
5,ATATGTAGGTTATCGGGTTATTCAGTTTGCGCAT,3.47
6,CTGAGTAGGTTATGGGGCATTCAGGCAACGGTGA,0.0973
7,ATCTCTAGGTAAAAATAGTTCAGTGAATGCAAAT,1.11
8,TCTAGTTGGTCACGGAGGTCATACACGACGGGTA,5.88
9,AGCATGAGGTTATACGTAGATCAGGGAAGAAAGT,1.44
10,GCTTACGGGTCACAGGTTATAGCATGAATAGAAT,3.9
11,TCAGACAGGTGAAGGTACCTCAGGTACGCAGTCG,0.202
12,GCGACTGGGGCATCAGTAGGTTACCATAACTTAA,-0.141
13,CATACTAGGTCACAGAGGTCAAAGTCCGTGCGTA,7.98
14,CCAGACAGGTAAAAGGTAACTCAGTCTGGTACGC,0.318
15,CCAGACAGGTGACAGGTAACTCAGTCTGGTACGC,-0.206
16,GCCTGTAGATCAAGGTTAAGAAAGACTAAGCTAA,0.142
17,ACTTACGGATCAACGAGGTTATAGCACGCGTATA,4.59
18,GATATAGGGTCAAGGCCAGAGTACGCGTATTGAT,4.5
19,CCTAGTTGGTCAGGAGGTTACACACCGGATATGA,0.869
20,GGAACGAGGCCAAAGTTGATAGCATCTGTCGACG,-0.112

row,Sequence,PBM binding z-score
1,GTACCAAGGTGAATAGGTCGTGGATGAGTAGGCG,0.918
2,TAGCCTAGGTCATGGGGCAGTATACCACGCGAAC,2.45
3,ATCGAAAGTTCGTGAGGTGAGTATACAGAAAGGC,2.02
4,TCATATCGGTAAAAGGTGAAAGTCGGTGTGGTAA,1.54
5,CAAACTAAGTCAAGGTCAAAGTCGGTTTGTGCCA,4.62
6,GCGACTGGGGCATCAGCAGGTTACCAAAACTTAA,-0.298
7,CAGACTAGGTCACAGAGGTCAAAGTCCGTGCGTA,7.98
8,GCAGACAGGTAAAACGCAGGTAACTCAGGGTGGC,-0.484
9,CCTTACCGGTCACTGACAGGTTATAGCATTTGGA,0.869
10,ATATGTTGGTTATCGGGTCATTCAGTTTGCGCAT,4.86
11,TCGCGGAGGACACGAAGGTCAGAGCTTTCCAGAG,2.1
12,CATCCAAGGTCAGAGAGGTCAGTGAATGCCGAGT,7.55
13,AATACAGGGTCATCGTAGGCCAGTGTACGCACAG,5.18
14,GCTGCTAGGTCAGTTTGGTCAGCTAACGGGTACG,0.529
15,CCTGCAAGGTCAATGGTCAGCTAAAGCAGCTCGC,3.76
16,ATCTCTAGGTAAAGATAGTTCAGTGAGTGCAAAT,5.05
17,GTACCAAGGTGAATAGGGCGTTGATGAGTAGGCG,-0.176
18,CGTCCAAGGTCCGCAGGTCAGTGAAAGCGACGTG,-0.111
19,TAGCCTAGGTCATTGGGCCATTATAGTACGCATC,2.54
20,TCAGACATGTGAAGGTAACTCAGGTACGCAGTCG,0.627
